# Experimental data taken from publication PMC5540273 (PLoS ONE, 2017).
# How the values were obtained:
# Conditions in all cases: concentration: 1 μM, replicates: in singlicate; n = 1
# ALK = test system: ALK
# AMPK-alpha1 = test system: T1, AMPK-alpha1
# T1 construct: gene PRKAA1
# AMPK-alpha2 = test system: T2, AMPK-alpha2
# T2 construct: gene PRKAA2
# ANKK1 = test system: ANKK1
# ARK5 = test system: T3, ARK5
# T3 construct: gene NUAK1
# ASK1 = test system: T4, ASK1
# T4 construct: gene MAP3K5
# ASK2 = test system: T5, ASK2
# T5 construct: gene MAP3K6
# AURKB = test system: AURKB
# AURKC = test system: AURKC
# AXL = test system: AXL
# BIKE = test system: T6, BIKE
# T6 construct: gene BMP2K
# BLK = test system: BLK
# BMPR1A = test system: BMPR1A
# BMPR1B = test system: BMPR1B
# BMPR2 = test system: BMPR2
# BMX = test system: BMX
# BRAF = test system: BRAF
# BRK = test system: T7, BRK
# T7 construct: gene PTK6
# BRSK1 = test system: BRSK1
# AURKA = test system: AURKA
# 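Note: KINOMEscan kinase panel screen.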
smiles,measurement,setting,value
C[C@@H]1CC[C@H](C(=O)NC2CCCCC2)CN1c1cc(-c2ccc3c(N)n[nH]c3c2)nc(N)n1 [GSK2291363],%Inh,ALK,29%
same,%Inh,AMPK-alpha1,7%
same,%Inh,AMPK-alpha2,14%
same,%Inh,ANKK1,20%
same,%Inh,ARK5,6%
same,%Inh,ASK1,9%
same,%Inh,ASK2,7%
same,%Inh,AURKB,24%
same,%Inh,AURKC,69%
same,%Inh,AXL,4%
same,%Inh,BIKE,78%
same,%Inh,BLK,52%
same,%Inh,BMPR1A,0%
same,%Inh,BMPR1B,0%
same,%Inh,BMPR2,0%
same,%Inh,BMX,21%
same,%Inh,BRAF,5%
same,%Inh,BRK,27%
same,%Inh,BRSK1,0%
COc1ccc(CNC(=O)NC2CCN(c3ccnc(Nc4ccc(F)cc4)n3)C2)cc1 (centres unmarked) [GSK1379706],%Inh,ALK,0%
same,%Inh,AMPK-alpha1,0%
same,%Inh,AMPK-alpha2,0%
same,%Inh,ANKK1,8%
same,%Inh,ARK5,16%
same,%Inh,ASK1,11%
same,%Inh,ASK2,0%
same,%Inh,AURKA,35%
same,%Inh,AURKB,20%
same,%Inh,AURKC,19%
same,%Inh,AXL,10%
same,%Inh,BIKE,0%
same,%Inh,BLK,3%
same,%Inh,BMPR1A,6%
same,%Inh,BMPR1B,0%
same,%Inh,BMPR2,22%
same,%Inh,BMX,26%
same,%Inh,BRAF,3%
same,%Inh,BRK,21%
same,%Inh,BRSK1,0%
COc1cc2ncn(-c3cc(OCc4ccncc4)c(C(N)=O)s3)c2cc1OC [GSK336313],%Inh,ALK,20%
same,%Inh,AMPK-alpha1,0%
same,%Inh,AMPK-alpha2,0%
same,%Inh,ANKK1,0%
same,%Inh,ARK5,16%
same,%Inh,ASK1,6%
same,%Inh,ASK2,0%
same,%Inh,AURKA,17%
same,%Inh,AURKB,0%
same,%Inh,AURKC,4%
same,%Inh,AXL,0%
same,%Inh,BIKE,14%
same,%Inh,BLK,0%
same,%Inh,BMPR1A,0%
same,%Inh,BMPR1B,0%
same,%Inh,BMPR2,0%
same,%Inh,BMX,2%
same,%Inh,BRAF,0%
same,%Inh,BRK,0%
same,%Inh,BRSK1,0%
CCC(=O)c1c(-c2ccccc2)c2cc(Cl)ccc2c(=O)n1Cc1cc(S(C)(=O)=O)n(CC(N)=O)n1,%Inh,ALK,0%
same,%Inh,AMPK-alpha1,0%
same,%Inh,AMPK-alpha2,0%
same,%Inh,ANKK1,0%
same,%Inh,ARK5,0%
same,%Inh,ASK1,0%
same,%Inh,ASK2,0%
same,%Inh,AURKA,0%
same,%Inh,AURKB,0%
same,%Inh,AURKC,0%
same,%Inh,AXL,2%
same,%Inh,BIKE,0%
same,%Inh,BLK,5%
same,%Inh,BMPR1A,0%
same,%Inh,BMPR1B,0%
same,%Inh,BMPR2,0%
same,%Inh,BMX,16%
same,%Inh,BRAF,0%
same,%Inh,BRK,0%
same,%Inh,BRSK1,0%
COc1cc2ncn(-c3cc(OCCCc4ccccc4)c(C(N)=O)s3)c2cc1OC [GSK205189],%Inh,ALK,0%
same,%Inh,AMPK-alpha1,28%
same,%Inh,AMPK-alpha2,0%
same,%Inh,ANKK1,0%
same,%Inh,ARK5,0%
same,%Inh,ASK1,0%
same,%Inh,ASK2,0%
same,%Inh,AURKA,0%
same,%Inh,AURKB,18%
same,%Inh,AURKC,45%
same,%Inh,AXL,13%
same,%Inh,BIKE,36%
same,%Inh,BLK,12%
same,%Inh,BMPR1A,0%
same,%Inh,BMPR1B,0%
same,%Inh,BMPR2,0%
same,%Inh,BMX,11%
same,%Inh,BRAF,0%
same,%Inh,BRK,1%
same,%Inh,BRSK1,1%
Cc1nc(N(C)[C@H]2CN(C(=O)CC#N)CC[C@H]2C)c2cc[nH]c2n1,%Inh,ALK,0%
same,%Inh,AMPK-alpha1,0%
same,%Inh,AMPK-alpha2,0%
same,%Inh,ANKK1,0%
same,%Inh,ARK5,0%
same,%Inh,ASK1,0%
same,%Inh,ASK2,0%
same,%Inh,AURKA,0%
same,%Inh,AURKB,0%
same,%Inh,AURKC,0%
same,%Inh,AXL,9%
same,%Inh,BIKE,0%
same,%Inh,BLK,18%
same,%Inh,BMPR1A,0%
same,%Inh,BMPR1B,10%
same,%Inh,BMPR2,8%
same,%Inh,BMX,0%
same,%Inh,BRAF,0%
same,%Inh,BRK,0%
same,%Inh,BRSK1,0%
Cl.NS(=O)(=O)c1cccc(Nc2cc(-c3ccc(F)cc3)n[nH]2)c1 [GW824645],%Inh,ALK,0%
same,%Inh,AMPK-alpha1,0%
same,%Inh,AMPK-alpha2,18%
same,%Inh,ANKK1,0%
same,%Inh,ARK5,0%
same,%Inh,ASK1,0%
same,%Inh,ASK2,0%
same,%Inh,AURKA,4%
same,%Inh,AURKB,29%
same,%Inh,AURKC,0%
same,%Inh,AXL,0%
same,%Inh,BIKE,0%
same,%Inh,BLK,23%
same,%Inh,BMPR1A,7%
same,%Inh,BMPR1B,0%
same,%Inh,BMPR2,45%
same,%Inh,BMX,0%
same,%Inh,BRAF,33%
same,%Inh,BRK,0%
same,%Inh,BRSK1,0%
FC(F)(F)c1ccc(-c2ncn(CCCN3CCOCC3)c2-c2ccncc2)cc1 [SB-217780],%Inh,ALK,0%
same,%Inh,AMPK-alpha1,9%
same,%Inh,AMPK-alpha2,4%
same,%Inh,ANKK1,0%
same,%Inh,ARK5,0%
same,%Inh,ASK1,0%
same,%Inh,ASK2,0%
same,%Inh,AURKA,0%
same,%Inh,AURKB,0%
same,%Inh,AURKC,27%
same,%Inh,AXL,40%
same,%Inh,BIKE,13%
same,%Inh,BLK,4%
same,%Inh,BMPR1A,7%
same,%Inh,BMPR1B,0%
same,%Inh,BMPR2,39%
same,%Inh,BMX,1%
same,%Inh,BRAF,0%
same,%Inh,BRK,4%
same,%Inh,BRSK1,13%
COc1ccc(-c2cc3c(C)nc(N)nc3n([C@H]3CC[C@H](OCCO)CC3)c2=O)cn1,%Inh,ALK,0%
same,%Inh,AMPK-alpha1,5%
same,%Inh,AMPK-alpha2,2%
same,%Inh,ANKK1,0%
same,%Inh,ARK5,0%
same,%Inh,ASK1,11%
same,%Inh,ASK2,0%
same,%Inh,AURKA,0%
same,%Inh,AURKB,0%
same,%Inh,AURKC,7%
same,%Inh,AXL,0%
same,%Inh,BIKE,22%
same,%Inh,BLK,2%
same,%Inh,BMPR1A,5%
same,%Inh,BMPR1B,1%
same,%Inh,BMPR2,0%
same,%Inh,BMX,0%
same,%Inh,BRAF,0%
same,%Inh,BRK,0%
same,%Inh,BRSK1,28%
CN1C(=O)C(Nc2ccccc2)=C(c2ccccc2)C1=O [SB-300079],%Inh,ALK,7%
same,%Inh,AMPK-alpha1,0%
same,%Inh,AMPK-alpha2,1%
same,%Inh,ANKK1,15%
same,%Inh,ARK5,0%
same,%Inh,ASK1,0%
same,%Inh,ASK2,0%
same,%Inh,AURKA,0%
same,%Inh,AURKB,21%
same,%Inh,AURKC,0%
same,%Inh,AXL,0%
same,%Inh,BIKE,0%
same,%Inh,BLK,23%
same,%Inh,BMPR1A,12%
same,%Inh,BMPR1B,0%
same,%Inh,BMPR2,14%
same,%Inh,BMX,0%
same,%Inh,BRAF,9%
same,%Inh,BRK,0%
same,%Inh,BRSK1,0%
Cn1c(=O)c(F)c(Nc2ccc(I)cc2F)c2c(=O)n(OC[C@H](O)CO)cnc21,%Inh,ALK,0%
same,%Inh,AMPK-alpha1,0%
same,%Inh,AMPK-alpha2,13%
same,%Inh,ANKK1,0%
same,%Inh,ARK5,0%
same,%Inh,ASK1,0%
same,%Inh,ASK2,0%
same,%Inh,AURKA,0%
same,%Inh,AURKB,9%
same,%Inh,AURKC,30%
same,%Inh,AXL,10%
same,%Inh,BIKE,30%
same,%Inh,BLK,9%
same,%Inh,BMPR1A,0%
same,%Inh,BMPR1B,0%
same,%Inh,BMPR2,0%
same,%Inh,BMX,0%
same,%Inh,BRAF,0%
same,%Inh,BRK,2%
same,%Inh,BRSK1,0%
Nc1nccc2scc(-c3ccc4c(c3)CCN4C(=O)Cc3ccccc3)c12 [GSK2576924],%Inh,ALK,0%
same,%Inh,AMPK-alpha1,0%
same,%Inh,AMPK-alpha2,21%
same,%Inh,ANKK1,21%
same,%Inh,ARK5,9%
same,%Inh,ASK1,6%
same,%Inh,ASK2,0%
same,%Inh,AURKA,9%
same,%Inh,AURKB,16%
same,%Inh,AURKC,25%
same,%Inh,AXL,36%
same,%Inh,BIKE,8%
same,%Inh,BLK,1%
same,%Inh,BMPR1A,0%
same,%Inh,BMPR1B,0%
same,%Inh,BMPR2,2%
same,%Inh,BMX,19%
same,%Inh,BRAF,0%
same,%Inh,BRK,43%
same,%Inh,BRSK1,0%
Cc1cc(Nc2nc(-c3cccc(C)n3)nc3ccccc23)ccn1 [GW872411],%Inh,ALK,0%
same,%Inh,AMPK-alpha1,0%
same,%Inh,AMPK-alpha2,0%
same,%Inh,ANKK1,0%
same,%Inh,ARK5,9%
same,%Inh,ASK1,0%
same,%Inh,ASK2,0%
same,%Inh,AURKA,3%
same,%Inh,AURKB,14%
same,%Inh,AURKC,0%
same,%Inh,AXL,0%
same,%Inh,BIKE,0%
same,%Inh,BLK,0%
same,%Inh,BMPR1A,3%
same,%Inh,BMPR1B,0%
same,%Inh,BMPR2,0%
same,%Inh,BMX,0%
same,%Inh,BRAF,0%
same,%Inh,BRK,0%
same,%Inh,BRSK1,0%
Cc1cccc(-c2nc(Nc3ccc4c(cnn4C)c3)c3ccccc3n2)n1 [GW876731],%Inh,ALK,0%
same,%Inh,AMPK-alpha1,0%
same,%Inh,AMPK-alpha2,17%
same,%Inh,ANKK1,16%
same,%Inh,ARK5,5%
same,%Inh,ASK1,0%
same,%Inh,ASK2,10%
same,%Inh,AURKA,24%
same,%Inh,AURKB,6%
same,%Inh,AURKC,0%
same,%Inh,AXL,25%
same,%Inh,BIKE,0%
same,%Inh,BLK,0%
same,%Inh,BMPR1A,1%
same,%Inh,BMPR1B,0%
same,%Inh,BMPR2,1%
same,%Inh,BMX,7%
same,%Inh,BRAF,0%
same,%Inh,BRK,0%
same,%Inh,BRSK1,0%
COc1cc2ncn(-c3cc(OCc4ccc(S(C)(=O)=O)cc4)c(C(N)=O)s3)c2cc1OC [GW869979],%Inh,ALK,26%
same,%Inh,AMPK-alpha1,0%
same,%Inh,AMPK-alpha2,0%
same,%Inh,ANKK1,20%
same,%Inh,ARK5,0%
same,%Inh,ASK1,18%
same,%Inh,ASK2,37%
same,%Inh,AURKA,0%
same,%Inh,AURKB,0%
same,%Inh,AURKC,0%
same,%Inh,AXL,31%
same,%Inh,BIKE,0%
same,%Inh,BLK,46%
same,%Inh,BMPR1A,11%
same,%Inh,BMPR1B,30%
same,%Inh,BMPR2,8%
same,%Inh,BMX,6%
same,%Inh,BRAF,6%
same,%Inh,BRK,0%
same,%Inh,BRSK1,4%
